HCMV antiviral: inhibitors of human cytomegalovirus | HFF cells, HCMV-luciferase reporter, 72 h; active compounds read low | activity change, negative = inhibition, % at 57.5 µM | hit rate 4.5% among 410,000 | AID 1259415; in the data active = activity change below about -60%; inconclusive = no clear call, values can overlap the other calls; inactive = above about -39%; note: % is set by controls: 0 for no effect and ±100 for the full control effect
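After 16 h attachment at 37C, HFF cells received test compound and HCMV-luciferase (1 PFU/cell); reporter luminescence read 72 h later, data normalized against buffer-only and known inhibitor Salinomycin.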
Pf growth 48h: P. falciparum growth inhibition at 48 hours (one generation) | P. falciparum luciferase growth in erythrocytes, 48 h | Potency, µM (top dose mostly 28.7 µM), without a hit: top-dose activity change, negative = inhibition, usual class: inhibitors | hit rate 5.9% among 310,000; note: potency is the fitted concentration of half-maximal effect; % is set by controls: 0 for no effect and ±100 for the full control effect
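Compounds are pin-transferred into medium, infected erythrocytes (2% hematocrit, 0.1% parasitemia final) are added, and plates sit one parasite generation at 37 C in 5% CO2. Detection reagent is then added and luminescence measured.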
SARS PLpro yeast: blocks SARS-CoV papain-like protease in a yeast assay; S. cerevisiae expressing SARS-CoV PLpro, growth rescue; Potency, µM (doses to about 32.9 µM), without a hit: top-dose activity, positive = growth rescue, actives largely listed as activators; hit rate 0.19% among 330,000; calls by dose curve; note: potency is the fitted concentration of half-maximal effect; 0% is about no effect; nearly all actives have a fitted effect of over 55% in size
Sm TGR block: blocks Schistosoma mansoni thioredoxin glutathione reductase. Q962Y6. purified TGR, DTNB reduction, TNB absorbance 405 nm. Potency, µM (series often up to 114 µM), inactives show top-dose activity change, negative = inhibition, hits mostly inhibitors. hit rate 3% among 360,000. AID 485364; note: potency is the fitted concentration of half-maximal effect; % is set by controls: 0 for no effect and ±100 for the full control effect; nearly all actives have a fitted effect of over 60% in size
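TGR 20 nM + NADPH 100 uM (dispensed conc.), cpd preinc 15 min RT; start with NADPH (500 uM addition) then DTNB (15 mM addition). Kinetic TNB absorbance, 405 nm filter. Four-parameter Hill fit across titration.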
HCV inhibitor: blocks hepatitis C virus; hit rate 3.4% among 340,000; AID 651820; Potency, µM (doses to about 41.8 µM), for inactives: at the highest dose activity change, negative = inhibition, actives largely listed as inhibitors; Huh7.5.1 HCVcc-Cre infection, luciferase reporter, 44 h; note: potency is the fitted concentration of half-maximal effect; % is set by controls: 0 for no effect and ±100 for the full control effect
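Seed cells (1,000/well) for 4 h; treat with compound and infect with HCVcc-Cre, moi about 0.5. Incubate 44 h, then detect luciferase activity.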
Pf growth 96h: P. falciparum growth inhibition at 96 hours. P. falciparum luciferase reporter growth, 96 h. Potency, µM (highest dose often 28.7 µM), without a hit: top-dose activity change, negative = inhibition, most hits filed as inhibitors. hit rate 6.9% among 320,000; note: potency is the fitted concentration of half-maximal effect; % is set by controls: 0 for no effect and ±100 for the full control effect
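Compounds incubated with erythrocytes infected by luciferase-expressing P. falciparum (2% hematocrit, 0.05% parasitemia final) for 96 hours, 37 C in 5% CO2. Growth inhibition scored as decreased luciferase luminescence.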
Starred values were filed as active, the others as inactive; ? = inconclusive; . = not tested or not shown; [ ] = dose if it differs, or a comment. Shown are actives, neighbours in structure and some others; about 15% of the full set was active somewhere. Unless noted, calls come from the whole dose curve; as a rule, active = well fitted curve in the direction sought with a large enough effect; inconclusive = small, poorly fitted or top-dose-only effect, or another doubt; inactive = no such curve, though single readings can be large; an effect the other way counts as inactive or inconclusive.

SMILES	HCMV antiviral	Pf growth 48h	SARS PLpro yeast	Sm TGR block	HCV inhibitor	Pf growth 96h
COCCNC(=O)c1ccc(Cn2c(SCC(N)=O)nc3ccccc3c2=O)cc1	1.9	.	.	-10.7%	.	.
O=C(Nc1cccnc1)c1cc(-c2cc(Cl)ccc2O)n[nH]1	26.6	?	-0.3%	0.5%	-12.4%	0.738µM*
Cc1c(C)c(C)c2[nH]c(-c3ccc4c(c3)OCO4)nc2c1C	.	2.33µM*	-6.5%	8.1%	?	2.08µM*
Cn1c(=O)c2sc3c(c2n(CC(=O)Nc2ccccc2)c1=O)COC(C)(C)C3	-6.1	?	2.0%	-2.6%	0.5%	?
O=C(CCCCCNC(=O)N1CCn2c1nc1ccccc12)NCCc1ccccc1	?	?	-1.6%	-0.1%	-20.3%	7.38µM*
O=C(O)c1ccc(Nc2c3ccccc3nc3ccccc23)cc1	-10.3	2.08µM*	-11.0%	-9.8%	-4.3%	8.4%
CC(=O)O[C@@H]1C[C@H]2C(C)(C)C(=O)C=C[C@]2(C)[C@H]2CC[C@@]3(C)[C@H](c4ccoc4)OC(=O)[C@H]4O[C@]43[C@@]21C	-78.8*	1.65µM*	3.8%	-7.3%	?	3.29µM*
Clc1ccc2[nH]c3c(NCCCN4CCOCC4)ncnc3c2c1	77.7	0.415µM*	-1.0%	-20.5%	?	212.4%
COc1ccc(/C=N/Nc2cc(C)nc(N3CCOCC3)n2)cc1	26.5	61.2%	2.5%	1.9%	6.1%	2.3%
CNC(=S)N1N=C(c2ccc(C)cc2)CC1c1ccc(Cl)cc1 (stereo unspecified)	-6.0	.	16.6%	-11.5%	?	8.28µM*
CC(C)OC(=O)c1cc(NC(=S)Nc2ccc([N+](=O)[O-])cc2)cc(C(=O)OC(C)C)c1	-85.9*	?	5.0%	2.4%	?	17.1%
Nc1sc(-c2ccccc2)cc1C(=O)N1CCN(c2ccccc2)CC1	-38.1	.	.	.	.	.
C/C(=N\NC(=O)c1cc(O)ccc1O)c1cccc(NC(=O)c2cccc(Cl)c2)c1	32.0	8.9%	-6.8%	63.1µM*	-13.5%	?
Cn1c(CCN2CCOCC2)nc2cc(NC(=O)c3cccs3)ccc21	25.7	-3.8%	0.0%	-13.2%	3.4%	7.2%
C=CCNc1ncnc2c1[nH]c1ccc(C)cc12	-68.1*	?	3.6%	-9.8%	?	?
CCOC(=O)N1CCN(c2nc(SC)nc3sc4c(c23)CC(C)(C)OC4)CC1	19.1	3.7µM*	3.7%	-8.2%	-11.0%	.
O=C(c1ccco1)N1CCN(c2c(-c3ccccc3)c3cc(Cl)ccc3[nH]c2=O)CC1	10.3	?	2.4%	-22.9%	?	8.9%
CCOc1ccccc1-n1nnnc1SCC(=O)N1CCCC1=O	33.5	.	1.9%	.	18.3%	.
CC(=O)N1CCC(C(=O)NCCOc2ccc(C)cc2)CC1	-0.9	5.0%	8.9%	1.8%	19.1%	6.1%
C=CCN1C(=O)/C(=C/C=C2/N(CC)c3ccc(S(=O)(=O)N(C)C)cc3N2CC)SC1=S	-9.6	?	-2.0%	.	?	-2.6%
CCOc1ccc(CCNC(=O)c2cccc(-n3c(C)nc4cccnc43)c2)cc1	?	.	.	-2.0%	.	.
C[C@H](CO)N1C[C@H](C)[C@@H](CN(C)C(=O)Nc2ccc(C(F)(F)F)cc2)Oc2c(NC(=O)Nc3ccccc3)cccc2C1=O	-16.8	.	5.5%	.	-14.0%	.
CC(C)(C)CC(C)(C)NC(=O)CSCC(=O)Nc1ccc2ccccc2c1	17.5	-24.2%	-111.8%	-20.6%	7.6%	-10.2%
CC(C)N(C(=O)CSc1nnc(-c2ccc3c(c2)OCO3)n1C)C(C)C	-7.2	3.2%	-2.3%	-1.5%	5.1%	?
CC(=O)c1ccc2c(c1)N(Cc1ccccc1Cl)C(=O)C(C)S2 (stereo unspecified)	-98.2*	.	.	.	.	.
SMILES	HCMV antiviral	Pf growth 48h	SARS PLpro yeast	Sm TGR block	HCV inhibitor	Pf growth 96h
CCN(CC)C(=O)C1=C(C)N(Cc2ccc(OC)cc2)C(=O)C(CC(=O)NC2CCCC2)C1 (stereo unspecified)	2.6	.	.	.	.	.
COc1ccc(C(=O)NNC(=O)c2cccs2)cc1S(=O)(=O)N1CCOCC1	38.0	.	-3.6%	.	4.3%	.
CN(C)S(=O)(=O)c1ccc(-c2csc(N/N=C/c3ccco3)n2)cc1	0.0	?	-3.0%	?	?	-22.1%
Cc1cc(N(C)C)c(C#N)c(NCc2ccccc2)n1	-31.2	1.6%	-8.2%	-19.5%	-8.8%	?
Cc1nn(-c2ccccc2)c(-n2cccc2)c1C(=O)NCCc1ccc(Cl)cc1	-99.8*	.	.	0.3%	.	.
Cc1cccc(NC(=O)C2CCN(S(=O)(=O)c3cccc4cccnc34)CC2)n1	-18.8	.	10.3%	2.0%	?	2.0%
Cc1ccccc1NC(=O)C[n+]1cc(-c2ccccc2)n2c1CCC2	-11.0	?	0.1%	4.3%	14.4%	5.86µM*
CC(=O)Nc1ccc(S(=O)(=O)Oc2ccc(C(=S)N3CCCCC3)cc2)cc1	?	-5.1%	19.0%	-3.8%	?	-24.1%
CC1=C(C(=O)OCc2ccccc2)C(c2ccc(-c3ccccc3)cc2)NC(=O)N1CCCCCC(=O)O (stereo unspecified)	13.1	-23.5%	-9.4%	-14.1%	6.9%[8.37 µM]	?
C=CCN1C(=O)C2(OCCCO2)c2cc(Cl)ccc21	33.0	-9.9%	-0.3%	-0.1%	-28.9%	?
OC(c1ccc(CN2CCCCC2)cc1)c1ncc(-c2ccccc2)[nH]1 (stereo unspecified)	-9.2	.	.	.	.	.
CC1=CC(C)(C)N2C(=O)C(=Nc3ccc(O)cc3)c3cccc1c32	?	?	-1.0%	10µM*	?	?
CC(C)=CCc1c(O)cc2oc3c(CC=C(C)C)c(O)c(O)c(CC=C(C)C)c3c(=O)c2c1O	-101.0*	13.1µM*	-5.6%	-16.2%	?	3.6%
C#CCOCCOCCOCCNc1nc(N2CCN(C(=O)CCCCCCCCCCNC(=O)[C@H](CO)n3cc(CCCSC)nn3)CC2)nc(N2CCN(C(=O)CCCCCCCCCCNC(=O)[C@H](CO)n3cc(CCCSC)nn3)CC2)n1	-70.9*	0.294µM*	-2.0%	-27.2%	10.2%	0.104µM*
O=C(NCCN1CCOCC1)c1ccc(NS(=O)(=O)c2cccc([N+](=O)[O-])c2)cc1	-30.4	1.3%	1.6%	-9.6%	19.0%	28.7%
O=C1NC2(CCC3(CC2)OCCO3)NN1c1ccccc1	-12.8	3.5%	-1.4%	-8.0%	-3.9%	13.4%
Clc1cccc(Cl)c1CNc1ccc(N2CCCC2)cc1	-77.5*	?	-0.6%	?	?	19.6%
CN(C)/C(CN1CCN(C=O)CC1)=C1\N=C(c2ccccc2)OC1=O	-60.5*	31.6%	-2.0%	8.8%	?	36.1%
Cc1ccc(N2C(=O)CC(Nc3ccc(Cl)c(S(=O)(=O)N(C)C)c3)C2=O)c(C)c1 (stereo unspecified)	-16.0	0.0%	-5.7%	31.6µM*	-1.1%	8.2%
CSc1cccc(NC(=O)/C=C/c2ccco2)c1	-11.3	141.8%	-6.5%	1.12µM*	-14.3%	55.3%
CCc1ccc(NC(=O)CSc2nnc(-c3nonc3NC(C)=O)n2-c2ccccc2)cc1	-8.5	.	.	-2.7%	.	.
COc1ccc2[nH]c3c(NCc4ccco4)ncnc3c2c1	.	?	7.6%	4.5%	?	0.0%
